L3MBTL1 inh: qHTS Assay for the Inhibitors of L3MBTL1; Lethal(3)malignant brain tumor-like protein 1 (Homo sapiens), Q9Y468; AlphaScreen L3MBTL1–H3K9me1 peptide binding; Potency, µM (doses to about 57.1 µM), for inactives: at the top dose activity, negative = inhibition, usual class: inhibitors; 230,000 compounds, 0.66% hits; note: % is set by controls: 0 for no effect and ±100 for the full control effect; nearly all actives have a fitted effect of over 60% in size
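AlphaScreen assay: L3MBTL1 (50 nM final) was preincubated 30 min at room temperature with biotinylated H3(1-15)K9me1 peptide (75 nM final), then 30 min with library compounds; streptavidin donor and nickel chelate acceptor beads (10 ug/mL final) added, 30 min dark.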
Pol iota inh: qHTS for Inhibitors of Polymerase Iota | DNA polymerase iota (Homo sapiens), Q9UNA4 | Pol iota fluorescent replication assay, 10 min | Potency, µM (series often up to 115 µM), for the others: at the top dose activity, negative = inhibition, usual class: inhibitors | 390,000 compounds, 1% hits | AID 588590, 2011
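Fluorescent replication assay read twice, at 0 min and 10 min after adding 50 nM (final) substrate. Enzyme (10 nM) and compounds were first incubated 15 min at room temperature; enzyme-free buffer wells were negative controls.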
POLB inh: qHTS Assay for Inhibitors of DNA Polymerase Beta. Pol beta primer extension/strand displacement, fluorescence kinetic. 340,000 compounds, 1.3% hits. Potency, µM (series often up to 114 µM), inactives show top-dose activity change, negative = inhibition, usual class: inhibitors. P06746; note: % is set by controls: 0 for no effect and ±100 for the full control effect
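Kinetic readout of DNA synthesis with strand displacement by Pol beta. Compound and 10 nM enzyme sit 15 min at room temperature; 50 nM substrate starts the reaction, read immediately and at 10 min.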
Pol eta inh: qHTS for Inhibitors of Polymerase Eta | recombinant Pol eta, fluorescent DNA replication assay | Potency, µM (doses to about 114 µM), for inactives: at the top dose activity change, negative = inhibition, actives largely listed as inhibitors | 390,000 compounds, 1.2% hits; note: % is set by controls: 0 for no effect and ±100 for the full control effect
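Fluorescent replication assay: 50 nM final substrate added after a 15 min room-temperature compound preincubation with 10 nM enzyme. Signal taken at 0 min and again at 10 min.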
APEX1 inh: qHTS Assay for Inhibitors of the Human Apurinic/apyrimidinic Endonuclease 1 (APE1); 350,000 compounds, 0.35% hits; recombinant APE1, TAMRA/BHQ-2 abasic DNA cleavage fluorescence; Potency, µM (highest dose often 65.8 µM), inactives show at the highest dose activity change, negative = inhibition, usual class: inhibitors; DNA repair nuclease/redox regulator APEX1 (Homo sapiens), P27695;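 note: plate controls were vehicle for no effect and reference inhibitor for full effect; nearly all actives have a fitted effect of over 55% in size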
Target sequence (P27695 whole entry, looked up): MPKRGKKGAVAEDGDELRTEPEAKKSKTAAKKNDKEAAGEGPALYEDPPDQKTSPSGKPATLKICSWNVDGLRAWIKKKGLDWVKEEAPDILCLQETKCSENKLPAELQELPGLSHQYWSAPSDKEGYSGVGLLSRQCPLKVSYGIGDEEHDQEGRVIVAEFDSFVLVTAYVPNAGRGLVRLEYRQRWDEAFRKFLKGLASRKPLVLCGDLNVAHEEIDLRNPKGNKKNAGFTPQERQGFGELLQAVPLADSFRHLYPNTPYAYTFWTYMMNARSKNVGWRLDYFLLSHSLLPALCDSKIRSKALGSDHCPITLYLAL
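Kinetic fluorescence read (525 ex/598 em nm, three reads 60 s apart) of AP-site incision; signal = third minus first read. Enzyme 0.75 nM, dual-labelled THF duplex 50 nM, compound preincubation 15 min RT.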
Pol kappa inh: qHTS for Inhibitors of Polymerase Kappa. DNA polymerase kappa (Homo sapiens), Q9UBT6. purified Pol kappa, fluorescent DNA synthesis assay, 10 min. Potency, µM (series often up to 107 µM), for inactives: top-dose activity, negative = inhibition, actives largely listed as inhibitors. 400,000 compounds, 0.53% hits. AID 588579, 2011; note: % is set by controls: 0 for no effect and ±100 for the full control effect
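Enzyme at 10 nM met test compounds for 15 min at room temperature. Substrate addition (50 nM final) began the reaction, which was monitored by fluorescence at 0 and 10 min.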
TbPGK inh: qHTS for inhibitors of Phosphogylcerate Kinase: Hit Validation Screen. shares compounds with Pol kappa inh. 500 compounds, 79% hits. Potency, µM (doses to about 57.5 µM), for the others: top-dose activity change, negative = inhibition, actives largely listed as inhibitors. TbPGK coupled GAPDH assay, Kinase-Glo luminescence; note: % is set by controls: 0 for no effect and ±100 for the full control effect; nearly all actives have a fitted effect of over 65% in size
Target sequence (P07378 whole entry, looked up): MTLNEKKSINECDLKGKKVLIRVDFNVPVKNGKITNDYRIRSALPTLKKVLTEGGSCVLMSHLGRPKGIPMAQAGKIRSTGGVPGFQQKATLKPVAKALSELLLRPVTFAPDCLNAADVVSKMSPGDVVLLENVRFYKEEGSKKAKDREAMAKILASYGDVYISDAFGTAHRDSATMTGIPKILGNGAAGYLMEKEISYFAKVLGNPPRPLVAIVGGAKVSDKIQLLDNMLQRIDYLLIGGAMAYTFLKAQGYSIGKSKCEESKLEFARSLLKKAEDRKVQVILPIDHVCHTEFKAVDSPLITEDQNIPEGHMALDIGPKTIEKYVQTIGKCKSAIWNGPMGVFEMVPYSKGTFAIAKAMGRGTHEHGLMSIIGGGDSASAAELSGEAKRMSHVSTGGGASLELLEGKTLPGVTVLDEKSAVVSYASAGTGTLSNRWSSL
Pol iota confirm: qHTS for Inhibitors of Polymerase Iota: Confirmatory Assay for Cherry-picked Compounds. shares compounds with Pol kappa inh. Pol iota primer extension, TAMRA/BHQ fluorescence. Potency, µM, usual class: inhibitors. 1,500 compounds, 77% hits. AID 720496, 2013
The depositor's hits bear a star; ? = inconclusive; / = no result shown; [ ] = dose if it differs, or a comment. Hits are enriched below; roughly 2.5% of the tested compounds scored in any of these assays. Calls come from the whole dose curve; as a rule, active = well fitted curve in the direction sought with a large enough effect; inconclusive = small, poorly fitted or top-dose-only effect, or another doubt; inactive = no such curve, though single readings can be large; an effect the other way counts as inactive or inconclusive. Potency is the fitted concentration of half-maximal effect.

SMILES | L3MBTL1 inh | Pol iota inh | POLB inh | Pol eta inh | APEX1 inh | Pol kappa inh | TbPGK inh | others
COc1ccc(C(C)NC(=O)Nc2ccc(C(C)=O)cc2)cc1OC (stereo not drawn) | / | 2% | 25% | -8% | -9% | 5% | /
COC(=O)c1c2c(nc3ccccc13)CCC2 | / | 0% | ? | -12% | 2% | 7% | /
O=C(C#Cc1ccccc1)Nc1cccc(F)c1 | / | 113% | -3% | -10% | -11% | -1% | /
COC(=O)c1sccc1NC(=O)Nc1ccc(F)cc1 | / | -7% | 3% | -15% | 12% | 0% | 13µM*
COc1ccc(CCC(=O)NNC(=O)Nc2cccc(Cl)c2)cc1 | / | 14% | 35% | -14% | 4% | 1% | /
O=C(O)CC(c1ccccc1)n1cccc1 (stereo not drawn) | -1% | 7% | 6% | 0% | 13% | 2% | /
O=C(CSc1nnc(CNC(=O)c2c(F)cccc2Cl)o1)NCc1ccccc1 | / | 17% | 14% | 7% | -14% | -15% | /
Cc1cccc(C=Nc2ccc3c(c2)oc2ccccc23)c1O | -11% | 14% | -7% | -17% | 6% | -5% | /
O=c1oc2ccccc2cc1-c1cn2ccccc2n1 | 1% | 24% | 7% | -11% | -1% | 0% | ?
O=C(Nc1ccccc1)Nc1ccc(C(=O)N2CCCC2)cc1 | 7%[11.4 µM] | -27% | 24% | -2% | 4% | -16% | 16µM*
O=C1c2cccc3cc([N+](=O)[O-])cc(c23)C(=O)N1CCN1CCCC1 | / | 20µM* | 14µM* | -7% | ? | 79µM* | / | Pol iota confirm=19*
c1ccc(-c2nc(-c3cccc4ccccc34)c(NC3CCCCC3)o2)cc1 | / | / | / | / | 10% | / | /
COc1cc(O)c2c(c1)OC(C)(C)CC2=O | 10% | -3% | 7% | -3% | 1% | -4% | /
C=CCOC(=O)C(C(C)=O)C(NC(=O)OC)c1cccs1 (stereo not drawn) | / | / | / | / | 3%[12.4 µM] | / | /
c1cc2c(cc1C1=NNC(=NC3CC3)SC1)OCCO2 | -16% | ? | -10% | 0% | -4% | -20% | 9.2µM*
CC1=CC2=NC(=O)/C(=C\c3ccc(-c4cccc(Cl)c4)o3)C(=N)N2O1 | 1% | ? | ? | 5.6µM* | -1% | -10% | / | Pol iota confirm=?
CN(C)Cc1ccccc1-c1nc(N2CCOCC2)c2ccccc2n1 | / | / | / | / | 2% | -19%[60.1 µM] | /
COc1ccc(S(=O)(=O)N2CCC(C(=O)NCC3CCCO3)CC2)cc1Cl (stereo not drawn) | / | 26% | 13% | -8% | 14% | 8% | /
COc1ccc2[nH]c(C(O)C(O)c3nc4c(OC)c(OC)ccc4[nH]3)nc2c1OC (stereo not drawn) | / | 111% | / | / | / | -20% | /
O=C(N/N=C/c1ccc(OC(=O)c2ccc([N+](=O)[O-])cc2)cc1)c1cccnc1 | / | -4% | -2% | -6% | 44% | 1% | /
CCc1ccc(CN2CCC(C(=O)Nc3ccc(-n4nc(C)cc4C)cc3)CC2)o1 | / | 24% | -18% | -15% | 51% | -3% | /
CC(C)(C)n1ncc2c(=O)n(Cc3c(Cl)ccc(Cl)c3Cl)cnc21 | / | -24% | / | / | -2% | 8% | /
CC(OC(=O)C1=COCCO1)C(=O)NC1CCCCC1 (stereo not drawn) | / | / | / | -4% | / | / | /
CCCCCCCCCCCCCCCC(C)C1=NCCN1 (stereo not drawn) | / | 1% | / | / | / | -2% | /
Cc1ccc(C(=O)O/N=C(\N)c2ccccn2)cc1 | / | 30% | -2% | -8% | 76% | -9% | 6.5µM*
SMILES | L3MBTL1 inh | Pol iota inh | POLB inh | Pol eta inh | APEX1 inh | Pol kappa inh | TbPGK inh | others
CNc1ccc(/C=C(\CCC(=O)O)c2nc3ccccc3s2)cc1[N+](=O)[O-] | -12% | -1% | 32µM* | 13µM* | 35µM* | -15% | / | Pol iota confirm=42*
CNc1ccc(/C=C/c2ccccc2)cc1 | / | -6% | / | / | / | -20% | /
O=C(O)CSCC(=O)Nc1ccc(-c2nc3ccccc3s2)cc1 | -5% | -1% | ? | 45µM* | ? | -12% | ?
Cc1ccccc1NS(=O)(=O)c1cccc2nsnc12 | / | 151% | -3% | -2% | -1% | -5% | /
COc1ccc(C(=O)OCc2cc(=O)n3nc(C4CC4)sc3n2)cc1OC | / | 12% | 4% | -2% | / | 0% | /
COc1ccc(N/C=C2\CCc3ccccc3C2=O)cc1 | 12% | 9% | 20% | -15% | 2% | -7% | 16µM*
C=CCN1C=C2C(=O)C(C)(OC(=O)c3cnc4ccccc4n3)C(=O)C=C2C=C1/C=C/COC (stereo not drawn) | / | ? | / | 25µM* | -2%[12.4 µM] | ? | / | Pol iota confirm=?
COc1cc2sc3ccc(C#Cc4ccc(N)cc4)cc3c(=O)c2cc1OC | / | 1% | / | -12% | / | 10% | /
Cc1ccc(C)n1-c1ccc(C(=O)NCc2ccncc2)cc1 | -6% | -18% | 3% | -16% | -7% | 3% | /
CC1=C/C(=C(/c2cc(C)c(O)c(Br)c2)c2ccccc2S(=O)(=O)O)C=C(Br)C1=O | / | ? | -27% | 35µM* | -5% | ? | 18µM*
CCOC(=O)Cc1csc(SC(C)C(=O)NC2CCCCC2C)n1 (stereo not drawn) | -4% | 14% | / | -4% | 10% | -3% | /
CCC(=O)N1c2ccccc2CC1C(=O)NCCCN1CCN(c2ccc(OC)cc2)CC1 (stereo not drawn) | / | 31% | -16% | -10% | / | -1%[60.1 µM] | -1%
O=C(COc1ccccc1)NCC(c1cccs1)S(=O)(=O)c1ccc(Cl)cc1 (stereo not drawn) | / | -4% | 18µM* | -13% | / | -9%[60.1 µM] | ?
O=C(O)CCCCN1C(=O)/C(=C\c2ccc(OCc3ccccc3)c(OCc3ccccc3)c2)SC1=S | / | ? | 45µM* | 20µM* | ? | ? | / | Pol iota confirm=42*

Assay outcomes deposited in PubChem BioAssay by National Center for Advancing Translational Sciences (NCATS).
